Test results reported in PubChem BioAssay (EPA / NIEHS).
Results filed as inconclusive are left out. The source made the active and inactive calls. How the source made its calls, unless noted: active means hit-call score of the fitted dose curve at least 0.9, where 1 is the maximum; inactive means score below 0.9.

Columns and labels:
CDK2 (gene 1017) = CDK2 (gene 1017) (UniProt P24941); test: NVS_ENZ_hCDK2: NovaScreen (NVS) Enzymatic Assay for human Cyclin-Cependent Kinase 2 (CDK2) (AID 2283144; active means hit-call score of the fitted dose curve at least 0.9, where 1 is the maximum)
Method in brief: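 Compounds screened in duplicate at 25 uM, then in singleton concentration-response to a maximum of 50 uM, against recombinant CDK2; kinase activity read 1 hr after dosing by fluorescence with mobility-shift separation of substrate and product.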

[1] = biological target: human Protein Tyrosine Phosphatase Receptor Type M (PTPRM), PTPRM (gene 5797) (UniProt P28827); test: NVS_ENZ_hPTPRM: NovaScreen (NVS) Enzymatic Assay for human Protein Tyrosine Phosphatase Receptor Type M (PTPRM) (AID 2283215; active means hit-call score of the fitted dose curve at least 0.9, where 1 is the maximum)
human Protein Tyrosine Phosphatase Receptor Type M (PTPRM), PTPRM (gene 5797), sequence (P28827 whole entry, looked up): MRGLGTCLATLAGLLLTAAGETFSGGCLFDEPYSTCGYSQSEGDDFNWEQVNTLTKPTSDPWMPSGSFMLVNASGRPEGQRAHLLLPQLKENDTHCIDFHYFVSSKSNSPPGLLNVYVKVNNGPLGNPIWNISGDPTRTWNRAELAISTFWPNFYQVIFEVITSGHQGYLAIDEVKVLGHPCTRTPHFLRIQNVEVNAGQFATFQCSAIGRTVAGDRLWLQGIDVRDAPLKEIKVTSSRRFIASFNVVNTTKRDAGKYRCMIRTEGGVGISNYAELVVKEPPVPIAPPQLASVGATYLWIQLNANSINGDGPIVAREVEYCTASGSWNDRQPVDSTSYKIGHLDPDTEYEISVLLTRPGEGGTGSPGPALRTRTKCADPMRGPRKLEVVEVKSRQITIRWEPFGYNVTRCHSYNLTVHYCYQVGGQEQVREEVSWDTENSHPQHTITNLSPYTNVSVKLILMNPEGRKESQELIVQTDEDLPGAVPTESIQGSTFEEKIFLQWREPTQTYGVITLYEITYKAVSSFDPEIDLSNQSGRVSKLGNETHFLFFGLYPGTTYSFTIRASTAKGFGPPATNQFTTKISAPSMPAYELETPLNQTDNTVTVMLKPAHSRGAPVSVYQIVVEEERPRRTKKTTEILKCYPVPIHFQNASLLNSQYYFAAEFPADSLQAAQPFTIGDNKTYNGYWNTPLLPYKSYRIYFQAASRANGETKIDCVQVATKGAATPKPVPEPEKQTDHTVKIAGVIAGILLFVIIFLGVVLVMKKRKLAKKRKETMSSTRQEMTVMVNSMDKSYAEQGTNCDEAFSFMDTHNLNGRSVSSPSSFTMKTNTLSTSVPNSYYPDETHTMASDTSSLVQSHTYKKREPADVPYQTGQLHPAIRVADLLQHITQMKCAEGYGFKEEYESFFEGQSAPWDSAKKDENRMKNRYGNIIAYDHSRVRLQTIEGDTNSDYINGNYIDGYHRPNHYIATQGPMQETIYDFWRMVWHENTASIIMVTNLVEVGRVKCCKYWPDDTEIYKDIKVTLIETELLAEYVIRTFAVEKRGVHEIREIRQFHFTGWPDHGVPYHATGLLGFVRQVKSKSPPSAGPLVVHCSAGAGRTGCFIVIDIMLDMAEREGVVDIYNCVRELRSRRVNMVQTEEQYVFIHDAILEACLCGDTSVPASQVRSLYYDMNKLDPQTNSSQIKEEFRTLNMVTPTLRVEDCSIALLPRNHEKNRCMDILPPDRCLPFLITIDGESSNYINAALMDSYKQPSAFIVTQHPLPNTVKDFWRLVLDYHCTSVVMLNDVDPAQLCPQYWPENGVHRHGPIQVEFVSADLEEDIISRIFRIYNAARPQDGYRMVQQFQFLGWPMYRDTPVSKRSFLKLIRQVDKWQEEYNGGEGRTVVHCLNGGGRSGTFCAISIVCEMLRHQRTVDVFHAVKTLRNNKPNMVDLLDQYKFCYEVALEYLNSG
Method in brief: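 Read-out is fluorescence after electrophoretic separation of substrate and product, taken 1.33 h post-dosing with recombinant enzyme. Compounds screened at 25 uM in duplicate, then concentration series for actives; activity as signal loss relative to DMSO.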

[2] = read-out: Tumor necrosis factor receptor superfamily member 6 (Homo sapiens) (UniProt P25445); test: LTEA_HepaRG_FAS: Life Technologies and Expression Analysis (LTEA) Assay for Fas cell surface death receptor (FAS) using HepaRG (AID 2283447); details: mRNA level, 48 h; actives raise or lower the signal
Method in brief: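 Differentiated HepaRG cells in serum-free induction medium were exposed 48 h to 8 half-log concentrations up to 100 uM in 0.5% DMSO, in duplicate. FAS mRNA was measured by qRT-PCR normalised to ACTB, GAPDH and POLR2A; bidirectional fit versus DMSO.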

[3] = read-out: Fatty acid synthase (Homo sapiens) (UniProt P49327); test: LTEA_HepaRG_FASN: Life Technologies and Expression Analysis (LTEA) Assay for Fatty Acid Synthase (FASN) using HepaRG (AID 2283448); details: mRNA level, 48 h; actives raise or lower the signal
Method in brief: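 HepaRG, 48 h exposure, 8-pt half-log series top 100 uM, 0.5% DMSO vehicle, duplicates. Readout: FASN transcript by Fluidigm qRT-PCR; housekeeping-normalized; bidirectional curve fit vs DMSO baseline.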

[4] = read-out: Cyclin Dependent Kinase Inhibitor 1A (CDKN1A), CDKN1A (gene 1026); test: LTEA_HepaRG_CDKN1A: Life Technologies and Expression Analysis (LTEA) Assay for Cyclin Dependent Kinase Inhibitor 1A (CDKN1A) using HepaRG (AID 2283450); details: mRNA level, 48 h; actives raise or lower the signal
Method in brief: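 Gain or loss of CDKN1A transcript is scored by bidirectional fitting against 0.5% DMSO vehicle. Human HepaRG cultures receive chemicals for 48 h across an 8-point series peaking at 100 uM; expression comes from qRT-PCR.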

[5] = read-out: Cyclin D1 (CCND1), CCND1 (gene 595); test: LTEA_HepaRG_CCND1: Life Technologies and Expression Analysis (LTEA) Assay for Cyclin D1 (CCND1) using HepaRG (AID 2283451); details: mRNA level, 48 h; actives raise or lower the signal
Method in brief: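 Expression change is measured by qRT-PCR in HepaRG cells after 48 h treatment across eight concentrations topping at 100 uM, with duplicate wells and DMSO (0.5%) serving as baseline for bidirectional fitting.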

[6] = read-out: catalase (CAT), CAT (gene 847); test: LTEA_HepaRG_CAT: Life Technologies and Expression Analysis (LTEA) Assay for catalase (CAT) using HepaRG (AID 2283452); details: mRNA level, 48 h; actives raise or lower the signal
Method in brief: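 HepaRG cells in serum-free induction medium, 0.5% DMSO vehicle, exposed 48 h in duplicate over 8 half-log concentrations from 100 uM. CAT mRNA measured by qRT-PCR, normalized to ACTB, GAPDH, POLR2A; bidirectional fit versus DMSO.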

[7] = read-out: flavin-containing dimethylaniline monooxygenases 3 (FMO3), FMO3 (gene 2328); test: LTEA_HepaRG_FMO3: Life Technologies and Expression Analysis (LTEA) Assay for flavin-containing dimethylaniline monooxygenases 3 (FMO3) using HepaRG (AID 2283453); details: mRNA level, 48 h; actives raise or lower the signal
Method in brief: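 Eight-point concentration-response in serum-free HepaRG cultures (top 100 uM, 0.5% DMSO, 48 h). Read-out: FMO3 mRNA level normalized to three endogenous control genes, fitted bidirectionally versus vehicle.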

[8] = read-out: Cytochrome P450 (CYP1A1), CYP1A1 (gene 1543); test: LTEA_HepaRG_CYP1A1: Life Technologies and Expression Analysis (LTEA) Assay for Cytochrome P450 (CYP1A1) using HepaRG (AID 2283454); details: mRNA level, 48 h; actives raise or lower the signal
Method in brief: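 Using HepaRG cultures with 0.5% DMSO as vehicle, eight-concentration exposures (max 100 uM) lasted 48 h. Transcript levels were measured by TaqMan qRT-PCR and normalized to ACTB, GAPDH and POLR2A.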

[9] = read-out: CFLAR gene, CFLAR (gene 8837); test: LTEA_HepaRG_CFLAR: Life Technologies and Expression Analysis (LTEA) Assay for CFLAR gene using HepaRG (AID 2283455); details: mRNA level, 48 h; actives raise or lower the signal
Method in brief: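 qRT-PCR read-out (Fluidigm/TaqMan) of CFLAR mRNA, normalized to three housekeeping genes, in differentiated human HepaRG cells after 48 h chemical exposure; 8-point half-log series from 100 uM in 0.5% DMSO; bidirectional curve fitting versus DMSO.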

[10] = read-out: Forkhead box O1 (FOXO1), FOXO1 (gene 2308); test: LTEA_HepaRG_FOXO1: Life Technologies and Expression Analysis (LTEA) Assay for Forkhead box O1 (FOXO1) using HepaRG (AID 2283456); details: mRNA level, 48 h; actives raise or lower the signal
Method in brief: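 HepaRG, 48 h exposure, 8-pt half-log series from 100 uM in 0.5% DMSO, duplicates; Fluidigm qRT-PCR mRNA, housekeeping-normalised; bidirectional fit vs DMSO baseline.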

[11] = read-out: growth arrest and DNA damage 45 (GADD45A), GADD45A (gene 1647); test: LTEA_HepaRG_GADD45A: Life Technologies and Expression Analysis (LTEA) Assay for growth arrest and DNA damage 45 (GADD45A) using HepaRG (AID 2283458); details: mRNA level, 48 h; actives raise or lower the signal
Method in brief: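 HepaRG, 48 h exposure, 8 conc. (top 100 uM, half-log steps), 0.5% DMSO vehicle, duplicates. Read-out: qRT-PCR mRNA level, housekeeping-normalized (ACTB/GAPDH/POLR2A). Curves fit bidirectionally vs DMSO baseline.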

[12] = read-out: Forkhead box O3 (FOXO3), FOXO3 (gene 2309); test: LTEA_HepaRG_FOXO3: Life Technologies and Expression Analysis (LTEA) Assay for Forkhead box O3 (FOXO3) using HepaRG (AID 2283459); details: mRNA level, 48 h; actives raise or lower the signal
Method in brief: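 qRT-PCR readout of FOXO3 transcript, normalized to three housekeeping genes (ACTB, GAPDH, POLR2A); gain or loss fitted against 0.5% DMSO vehicle. HepaRG cells, 48 h chemical exposure, 8-point half-log series, top 100 uM.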

[13] = read-out: ABC Transporter (ABCB1), ABCB1 (gene 5243); test: LTEA_HepaRG_ABCB1: Life Technologies and Expression Analysis (LTEA) Assay for ABC Transporter (ABCB1) using HepaRG (AID 2283460); details: mRNA level, 48 h; actives raise or lower the signal
Method in brief: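 HepaRG, 48 h exposure, 8-pt half-log series from 100 uM, 0.5% DMSO vehicle, duplicates. Readout: ABCB1 transcript by Fluidigm TaqMan qRT-PCR, housekeeping-normalized; bidirectional curve fit vs DMSO baseline.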

[14] = read-out: growth arrest and DNA damage 45 (GADD45B), GADD45B (gene 4616); test: LTEA_HepaRG_GADD45B: Life Technologies and Expression Analysis (LTEA) Assay for growth arrest and DNA damage 45 (GADD45B) using HepaRG (AID 2283461); details: mRNA level, 48 h; actives raise or lower the signal
Method in brief: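 Human HepaRG monolayers receive chemicals for 48 h at eight half-log concentrations, highest 100 uM, in 0.5% DMSO. Expression is measured by TaqMan qRT-PCR and normalized to ACTB, GAPDH and POLR2A.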

[15] = read-out: ABC Transporter (ABCC3), ABCC3 (gene 8714); test: LTEA_HepaRG_ABCC3: Life Technologies and Expression Analysis (LTEA) Assay for ABC Transporter (ABCC3) using HepaRG (AID 2283462); details: mRNA level, 48 h; actives raise or lower the signal
Method in brief: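 Transcriptional change of ABCC3 in HepaRG after 48 h treatment, determined by qRT-PCR normalized to endogenous controls. Concentrations spanned eight half-log steps to 100 uM in 0.5% DMSO.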

[16] = read-out: ABC Transporter (ABCB11), ABCB11 (gene 8647); test: LTEA_HepaRG_ABCB11: Life Technologies and Expression Analysis (LTEA) Assay for ABC Transporter (ABCB11) using HepaRG (AID 2283463); details: mRNA level, 48 h; actives raise or lower the signal
Method in brief: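 HepaRG, 48 h exposure, 8-pt half-log CRC top 100 uM, 0.5% DMSO vehicle, duplicates. Readout: TaqMan qRT-PCR of ABCB11 mRNA, housekeeping-normalized (ACTB/GAPDH/POLR2A). Bidirectional fit vs DMSO baseline.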

[17] = read-out: ABC Transporter (ABCC2), ABCC2 (gene 1244); test: LTEA_HepaRG_ABCC2: Life Technologies and Expression Analysis (LTEA) Assay for ABC Transporter (ABCC2) using HepaRG (AID 2283464); details: mRNA level, 48 h; actives raise or lower the signal
Method in brief: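 After plating and 48 h culture, HepaRG medium is replaced with serum-free induction medium and chemicals are added (8 concentrations, max 100 uM, 0.5% DMSO) for 48 h. Total RNA then undergoes qRT-PCR for ABCC2 with housekeeping normalization.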

[18] = read-out: Broad substrate specificity ATP-binding cassette transporter ABCG2 (Homo sapiens) (UniProt Q9UNQ0); test: LTEA_HepaRG_ABCG2: Life Technologies and Expression Analysis (LTEA) Assay for ABC Transporter (ABCG2) using HepaRG (AID 2283465); details: mRNA level, 48 h; actives raise or lower the signal
Method in brief: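 HepaRG, 48 h exposure, 8-pt half-log series from 100 uM, 0.5% DMSO vehicle, duplicates. Readout: ABCG2 transcript by qRT-PCR (Fluidigm array), housekeeping-normalized; bidirectional curve fit relative to DMSO baseline.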

[19] = read-out: ATP-citrate lyase (ACLY), ACLY (gene 47); test: LTEA_HepaRG_ACLY: Life Technologies and Expression Analysis (LTEA) Assay for ATP-citrate lyase (ACLY) using HepaRG (AID 2283466); details: mRNA level, 48 h; actives raise or lower the signal
Method in brief: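 qRT-PCR readout of ACLY transcript after 48 h chemical treatment of HepaRG cells; expression normalized to three housekeeping genes. Eight-point half-log series, highest 100 uM, 0.5% DMSO vehicle. Gain or loss fitted against DMSO baseline.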

Fatty acid synthase (Homo sapiens), sequence (P49327 whole entry, looked up): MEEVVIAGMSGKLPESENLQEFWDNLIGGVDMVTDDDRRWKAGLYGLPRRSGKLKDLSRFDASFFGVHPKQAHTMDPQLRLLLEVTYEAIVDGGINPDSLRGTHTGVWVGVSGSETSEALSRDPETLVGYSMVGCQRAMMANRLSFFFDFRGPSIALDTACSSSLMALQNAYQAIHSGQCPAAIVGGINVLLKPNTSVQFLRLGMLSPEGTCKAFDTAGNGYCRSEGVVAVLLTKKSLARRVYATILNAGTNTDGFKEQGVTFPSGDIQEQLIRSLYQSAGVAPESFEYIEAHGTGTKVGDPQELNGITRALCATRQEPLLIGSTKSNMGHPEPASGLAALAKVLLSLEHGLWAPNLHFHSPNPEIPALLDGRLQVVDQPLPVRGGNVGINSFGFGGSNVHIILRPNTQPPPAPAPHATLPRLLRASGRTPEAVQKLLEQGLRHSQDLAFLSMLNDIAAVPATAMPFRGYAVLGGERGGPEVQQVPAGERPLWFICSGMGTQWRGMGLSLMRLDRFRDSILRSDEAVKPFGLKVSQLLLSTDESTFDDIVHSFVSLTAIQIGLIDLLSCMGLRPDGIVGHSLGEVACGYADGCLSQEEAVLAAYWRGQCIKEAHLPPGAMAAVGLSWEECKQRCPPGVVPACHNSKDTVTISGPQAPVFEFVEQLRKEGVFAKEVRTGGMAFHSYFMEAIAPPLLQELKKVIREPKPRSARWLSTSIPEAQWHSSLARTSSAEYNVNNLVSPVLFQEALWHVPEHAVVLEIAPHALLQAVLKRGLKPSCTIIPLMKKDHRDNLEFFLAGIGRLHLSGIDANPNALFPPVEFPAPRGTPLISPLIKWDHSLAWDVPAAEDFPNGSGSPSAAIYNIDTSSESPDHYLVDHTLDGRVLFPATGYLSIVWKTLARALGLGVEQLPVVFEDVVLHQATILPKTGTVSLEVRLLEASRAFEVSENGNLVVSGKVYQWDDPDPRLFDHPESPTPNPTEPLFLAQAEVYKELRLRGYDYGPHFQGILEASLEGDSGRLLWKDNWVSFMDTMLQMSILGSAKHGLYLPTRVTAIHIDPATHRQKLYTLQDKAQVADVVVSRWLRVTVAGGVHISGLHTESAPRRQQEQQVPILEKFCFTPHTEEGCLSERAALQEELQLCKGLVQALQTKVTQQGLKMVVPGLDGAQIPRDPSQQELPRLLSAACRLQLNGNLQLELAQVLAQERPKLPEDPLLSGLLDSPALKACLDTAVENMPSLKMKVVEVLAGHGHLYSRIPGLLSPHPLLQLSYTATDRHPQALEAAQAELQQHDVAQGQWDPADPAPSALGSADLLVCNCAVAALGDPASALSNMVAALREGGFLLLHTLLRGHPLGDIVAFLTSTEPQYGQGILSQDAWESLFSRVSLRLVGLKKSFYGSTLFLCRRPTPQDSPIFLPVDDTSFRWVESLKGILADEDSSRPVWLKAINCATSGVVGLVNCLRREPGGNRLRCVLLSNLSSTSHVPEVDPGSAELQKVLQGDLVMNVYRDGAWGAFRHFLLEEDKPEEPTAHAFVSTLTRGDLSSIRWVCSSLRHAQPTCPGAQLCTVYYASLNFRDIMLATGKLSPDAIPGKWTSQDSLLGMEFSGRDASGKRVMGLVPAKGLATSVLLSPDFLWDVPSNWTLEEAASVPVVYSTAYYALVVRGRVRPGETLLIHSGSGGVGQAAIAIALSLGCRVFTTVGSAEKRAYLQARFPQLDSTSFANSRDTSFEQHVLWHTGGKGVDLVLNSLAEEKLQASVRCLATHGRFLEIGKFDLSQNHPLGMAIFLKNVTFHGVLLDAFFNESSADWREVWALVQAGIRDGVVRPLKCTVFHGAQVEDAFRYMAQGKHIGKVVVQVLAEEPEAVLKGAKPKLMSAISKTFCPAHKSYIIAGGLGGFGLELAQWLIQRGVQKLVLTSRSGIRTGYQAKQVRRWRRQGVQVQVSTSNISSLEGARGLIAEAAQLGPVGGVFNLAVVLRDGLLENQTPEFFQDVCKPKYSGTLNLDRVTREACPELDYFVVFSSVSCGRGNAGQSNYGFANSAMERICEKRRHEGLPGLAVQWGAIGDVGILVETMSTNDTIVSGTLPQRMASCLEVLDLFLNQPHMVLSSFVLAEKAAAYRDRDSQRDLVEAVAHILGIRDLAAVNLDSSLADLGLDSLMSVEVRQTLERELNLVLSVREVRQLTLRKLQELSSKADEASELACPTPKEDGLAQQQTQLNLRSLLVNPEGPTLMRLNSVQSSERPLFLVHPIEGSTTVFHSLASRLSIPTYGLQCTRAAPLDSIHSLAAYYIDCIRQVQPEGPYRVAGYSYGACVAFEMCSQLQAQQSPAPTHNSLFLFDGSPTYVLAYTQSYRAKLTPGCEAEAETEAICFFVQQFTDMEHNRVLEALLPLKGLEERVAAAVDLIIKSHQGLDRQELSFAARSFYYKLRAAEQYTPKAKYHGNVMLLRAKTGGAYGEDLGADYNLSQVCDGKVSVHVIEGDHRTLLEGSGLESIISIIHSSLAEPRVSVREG
Broad substrate specificity ATP-binding cassette transporter ABCG2 (Homo sapiens), sequence (Q9UNQ0 whole entry, looked up): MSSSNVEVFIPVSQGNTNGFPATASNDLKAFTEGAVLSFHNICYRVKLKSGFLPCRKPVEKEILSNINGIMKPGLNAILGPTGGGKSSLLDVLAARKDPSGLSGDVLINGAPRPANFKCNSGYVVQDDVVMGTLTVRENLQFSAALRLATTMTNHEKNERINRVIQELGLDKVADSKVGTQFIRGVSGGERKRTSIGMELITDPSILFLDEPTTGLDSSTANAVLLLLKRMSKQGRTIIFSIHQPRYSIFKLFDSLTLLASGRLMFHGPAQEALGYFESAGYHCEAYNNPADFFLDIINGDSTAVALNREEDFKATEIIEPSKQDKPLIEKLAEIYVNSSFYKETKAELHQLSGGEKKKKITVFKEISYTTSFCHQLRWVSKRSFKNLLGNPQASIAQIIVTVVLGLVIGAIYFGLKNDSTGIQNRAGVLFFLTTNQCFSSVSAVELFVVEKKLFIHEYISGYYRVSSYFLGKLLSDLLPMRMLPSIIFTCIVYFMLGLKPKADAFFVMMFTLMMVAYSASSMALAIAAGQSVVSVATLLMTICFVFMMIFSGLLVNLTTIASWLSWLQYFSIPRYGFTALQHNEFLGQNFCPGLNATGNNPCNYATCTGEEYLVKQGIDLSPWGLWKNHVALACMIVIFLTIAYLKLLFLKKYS

`N#CCCCCC#N` was tested, and the outcome (CDK2 (gene 1017)) was “inactive”, the outcome [1] was “inactive” and the outcome [2] was “inactive”. The outcome [3] was “inactive”, the outcome [4] was “inactive” and the outcome [5] was “inactive”. The outcome [6] was “inactive”, the outcome [7] was “inactive” and the outcome [8] was “inactive”. The outcome [9] was “inactive”, the outcome [10] was “inactive” and the outcome [11] was “inactive”. The outcome [12] was “inactive”, the outcome [13] was “inactive” and the outcome [14] was “inactive”. The outcome [15] was “inactive”, the outcome [16] was “inactive” and the outcome [17] was “inactive”. For the same compound, the outcome [18] was “inactive” and the outcome [19] was “inactive”.
With `O=[N+]([O-])c1ccc(Cl)cc1` the outcome (CDK2 (gene 1017)) was “inactive”, the outcome [1] was “inactive” and the outcome [2] was “inactive”. For the same compound, the outcome [3] was “inactive”, the outcome [4] was “inactive” and the outcome [5] was “inactive”. The outcome [6] was “inactive”, the outcome [7] was “inactive” and the AC50 [8] was 37.8 µM (active). For the same compound, the outcome [9] was “inactive”, the outcome [10] was “inactive” and the outcome [11] was “inactive”. The outcome [12] was “inactive”, the outcome [13] was “inactive” and the outcome [14] was “inactive”. For the same compound, the outcome [15] was “inactive”, the outcome [16] was “inactive” and the outcome [17] was “inactive”. For the same compound, the outcome [18] was “inactive” and the outcome [19] was “inactive”.
